Here are results for 27 molecules from the supplement of paper PMC4840960.

Counter-ions that a name gives are not always drawn. Unmarked numbers belong to inactive results.

The subject of one assay is E18 rat cortical neuron-glia co-culture. In words: myelination (MBP fiber length per Olig2+ nucleus), % of 1 µM DAPT response (DMSO = 0) (% of DAPT); higher = more myelination, active = 50 or more. Particulars: 1 µM; treatment time: 8 days (DIV5-DIV13). Put shortly:
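Four 10X fields in each of duplicate wells were analysed after cultures were fixed in 4 % paraformaldehyde and immunostained for MBP and Olig2, with DAPI as the nuclear counterstain. The cultures were papain-dissociated primary E18 rat cortical co-cultures at 20,000 cells/well on poly-d-lysine/laminin 96-well plates, dosed with library compounds at 1 or 5 µM in myelination medium from DIV5 to DIV13. The myelination readout was continuous straight MBP fiber length per Olig2+ nucleus, with 0.1 % DMSO set to 0 and a 1 µM positive control set to 100.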
As for `CCC(COC(=O)c1cc(OC)c(OC)c(OC)c1)(c1ccccc1)N(C)C` (centres undefined) [Trimebutine], the myelination was -54.2.
On the same count and under the same terms, under `CNC(=O)Oc1ccc2c(c1)[C@]1(C)CCN(C)[C@@H]1N2C` [Physostigmine] stands -13.2; under `C[C@]12CCC(=O)C=C1CC[C@@H]1[C@@H]2CC[C@@]2(C)[C@H]1CC[C@]2(C)O` [Methyltestosterone], -24.8; under `O=C1CC[C@@]2(O)[C@H]3Cc4ccc(O)c5c4[C@@]2(CCN3CC2CC2)[C@H]1O5` [Naltrexone], 14.8.
On the same count and under the same terms, under `c1ccc(Cn2ccnc2)cc1` [1-Benzylimidazole] stands -11.8; under `COc1cc2c(cc1OC)[C@@]13CCN4CC5=CCO[C@H]6CC(=O)N2[C@H]1[C@H]6[C@H]5C[C@H]43` [Brucine], -6.05; under `NC(=O)OCCCc1ccccc1` [Phenprobamate], -14.2.
For `CCCCC/C=C\C/C=C\C/C=C\C/C=C\CCCC(=O)Nc1ccc(O)cc1`, the myelination is -0.524.
Still for that read-out and setting: under `O=P1(N(CCCl)CCCl)NCCCO1` (centres undefined) [Cyclophosphamide] stands -41; under `CCN(CC)CCOC(=O)C(O)(c1ccccc1)c1ccccc1` [Benactyzine], 1.93; under `C=C1C[C@@H]2[C@H](CC[C@]3(C)C(=O)CC[C@@H]23)[C@@]2(C)C=CC(=O)C=C12` [Exemestane], -11.3.
Still for that read-out and setting: under `O=C1CN=C(c2ccccc2)c2cc([N+](=O)[O-])ccc2N1` [Nitrazepam] stands -6.44; under `COc1cc(N)c(Cl)cc1C(=O)NC1CN2CCC1CC2` (centres undefined) [Zacopride], -11.9.
As to `C#CCN(C)[C@H](C)Cc1ccccc1` [Selegiline], the myelination was -16.
For the molecule `CCCN1C[C@H](CSC)C[C@@H]2c3cccc4[nH]cc(c34)C[C@H]21` [Pergolide], the myelination was -19.3.
The same measure, in the same setting: under `C=CCN1CC[C@]23c4c5ccc(O)c4O[C@H]2C(=O)CC[C@@]3(O)[C@H]1C5` [Naloxone] stands -7.1; under `CN1CC[C@]23CCCC[C@H]2[C@H]1Cc1ccc(O)cc13` [Levorphanol], -27.6.
As to `Cc1ncc2n1-c1ccc(Cl)cc1C(c1ccccc1F)=NC2` [Midazolam], the myelination is -0.202.
Still for that read-out and setting: under `COc1ccc2[nH]cc(CCN)c2c1` [5-Methoxytryptamine] stands -6.66; under `CNC1=Nc2ccc(Cl)cc2C(c2ccccc2)=[N+]([O-])C1` [Chlordiazepoxide], 0.872.
The same measure, in the same setting: under `COC(=O)N1CCN(C(=O)Cc2ccc(Cl)c(Cl)c2)C(CN2CCCC2)C1` (centres undefined) stands -13; under `CCC(C(N)=O)N1CCCC1=O` (centres undefined) [Etiracetam], -28.6.
The same measure, in the same setting: under `NC1=NC(=O)C(c2ccccc2)O1` (centres undefined) [Pemoline] stands -21.3.
Regarding `CC(O)(CS(=O)(=O)c1ccc(F)cc1)C(=O)Nc1ccc(C#N)c(C(F)(F)F)c1` (centres undefined) [Bicalutamide], the myelination was -28.
Same read-out and setting: under `FC(F)(F)c1cccc(N2CCNCC2)c1` [1-(3-trifluoromethylphenyl)piperazine hydrochloride (TFMPP)] stands -32.2; under `O=C(O)C(Cl)Cl` [Dichloroacetic Acid], -10.2; under `c1ccc2c(c1)Nc1ccccc1S2` [Phenothiazine], -16.1.

The assay is the same for the next values; noted with them: 5 µM; treatment time: 8 days (DIV5-DIV13).
Turning to `CCC(COC(=O)c1cc(OC)c(OC)c(OC)c1)(c1ccccc1)N(C)C` (centres undefined) [Trimebutine], the myelination was -64.
On the same count and under the same terms, under `CNC(=O)Oc1ccc2c(c1)[C@]1(C)CCN(C)[C@@H]1N2C` [Physostigmine] stands -9.34; under `C[C@]12CCC(=O)C=C1CC[C@@H]1[C@@H]2CC[C@@]2(C)[C@H]1CC[C@]2(C)O` [Methyltestosterone], -17.2.
Still for that read-out and setting: under `O=C1CC[C@@]2(O)[C@H]3Cc4ccc(O)c5c4[C@@]2(CCN3CC2CC2)[C@H]1O5` [Naltrexone] stands 1.8.
Still for that read-out and setting: under `c1ccc(Cn2ccnc2)cc1` [1-Benzylimidazole] stands -0.886; under `COc1cc2c(cc1OC)[C@@]13CCN4CC5=CCO[C@H]6CC(=O)N2[C@H]1[C@H]6[C@H]5C[C@H]43` [Brucine], -15.7.
For the molecule `NC(=O)OCCCc1ccccc1` [Phenprobamate], the myelination was -11.4.
`CCCCC/C=C\C/C=C\C/C=C\C/C=C\CCCC(=O)Nc1ccc(O)cc1`: the myelination is -30.5.
Still for that read-out and setting: under `O=P1(N(CCCl)CCCl)NCCCO1` (centres undefined) [Cyclophosphamide] stands -54.7; under `CCN(CC)CCOC(=O)C(O)(c1ccccc1)c1ccccc1` [Benactyzine], 0.796; under `C=C1C[C@@H]2[C@H](CC[C@]3(C)C(=O)CC[C@@H]23)[C@@]2(C)C=CC(=O)C=C12` [Exemestane], -11.8.
The same measure, in the same setting: under `O=C1CN=C(c2ccccc2)c2cc([N+](=O)[O-])ccc2N1` [Nitrazepam] stands 0.525; under `COc1cc(N)c(Cl)cc1C(=O)NC1CN2CCC1CC2` (centres undefined) [Zacopride], -0.361.
The same measure, in the same setting: under `C#CCN(C)[C@H](C)Cc1ccccc1` [Selegiline] stands -0.224.
Consider `CCCN1C[C@H](CSC)C[C@@H]2c3cccc4[nH]cc(c34)C[C@H]21` [Pergolide], for which the myelination is -24.9.
On the same count and under the same terms, under `C=CCN1CC[C@]23c4c5ccc(O)c4O[C@H]2C(=O)CC[C@@]3(O)[C@H]1C5` [Naloxone] stands 3.29; under `CN1CC[C@]23CCCC[C@H]2[C@H]1Cc1ccc(O)cc13` [Levorphanol], -51.1.
Consider `Cc1ncc2n1-c1ccc(Cl)cc1C(c1ccccc1F)=NC2` [Midazolam], for which the myelination is 31.1.
Consider `COc1ccc2[nH]cc(CCN)c2c1` [5-Methoxytryptamine], for which the myelination is -8.85.
Same read-out and setting: under `CNC1=Nc2ccc(Cl)cc2C(c2ccccc2)=[N+]([O-])C1` [Chlordiazepoxide] stands -16.1; under `COC(=O)N1CCN(C(=O)Cc2ccc(Cl)c(Cl)c2)C(CN2CCCC2)C1` (centres undefined), -22.4.
On the same count and under the same terms, under `CCC(C(N)=O)N1CCCC1=O` (centres undefined) [Etiracetam] stands -27.5; under `NC1=NC(=O)C(c2ccccc2)O1` (centres undefined) [Pemoline], -11.3.
Still for that read-out and setting: under `CC(O)(CS(=O)(=O)c1ccc(F)cc1)C(=O)Nc1ccc(C#N)c(C(F)(F)F)c1` (centres undefined) [Bicalutamide] stands -2.06; under `FC(F)(F)c1cccc(N2CCNCC2)c1` [1-(3-trifluoromethylphenyl)piperazine hydrochloride (TFMPP)], -32.7; under `O=C(O)C(Cl)Cl` [Dichloroacetic Acid], -7.43.
On to `c1ccc2c(c1)Nc1ccccc1S2` [Phenothiazine], for which the myelination was -5.33.
